PLK1 PBD block = blocks phosphopeptide binding to human PLK1 polo-box domain. AID 720504. P53350. Plk1 PBD binding of FITC phosphopeptide, fluorescence polarization. Potency, µM, for inactives: max response, negative = inhibition, usual class: inhibitors. 360,000 tested, 2.8% active; further: potency means the concentration at half of the fitted maximal effect; series mostly up to about 57 µM; on the % scale 0 is the no-effect control and ±100 the full control effect; nearly all actives have a fitted effect of over 65% in size
Vif-APOBEC3G blk = Vif-A3G binding inhibition | AID 602310 | Potency, µM (series often up to 46.1 µM), without a hit: at the highest dose activity, negative = active, most hits filed as inhibitors | Q9HC16 | 410,000 tested, 0.076% active | HeLa A3G-eYFP + Vif (tagged APOBEC3G with the HIV-1 protein that degrades it), YFP fluorescence, overnight; further: potency means the concentration at half of the fitted maximal effect; on the % scale 0 is the no-effect control and ±100 the full control effect; nearly all actives have a fitted effect of over 60% in size
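Read-out is eYFP fluorescence (Ex 488/Em 500-530) from Vif-expressing HeLa A3G-eYFP cells; more signal means A3G escaped Vif-mediated degradation. Cells plated overnight, compound pinned in, incubated overnight at 37 deg C.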
TSHR antagonist = antagonists of human thyroid stimulating hormone receptor | TSHR-expressing cells, TSH-stimulated cAMP HTRF, 2 h; active compounds read low | P16473 | activity change, negative = inhibition, % at 11.5 µM | 330,000 tested, 0.2% active;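 active means activity change below a set negative limit, meaning inhibition stronger than a set level, cut at about -70% in these data; inconclusive means activity change between two set negative limits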; further: on the % scale 0 is the no-effect control and ±100 the full control effect
Target sequence (P16473 whole entry, looked up): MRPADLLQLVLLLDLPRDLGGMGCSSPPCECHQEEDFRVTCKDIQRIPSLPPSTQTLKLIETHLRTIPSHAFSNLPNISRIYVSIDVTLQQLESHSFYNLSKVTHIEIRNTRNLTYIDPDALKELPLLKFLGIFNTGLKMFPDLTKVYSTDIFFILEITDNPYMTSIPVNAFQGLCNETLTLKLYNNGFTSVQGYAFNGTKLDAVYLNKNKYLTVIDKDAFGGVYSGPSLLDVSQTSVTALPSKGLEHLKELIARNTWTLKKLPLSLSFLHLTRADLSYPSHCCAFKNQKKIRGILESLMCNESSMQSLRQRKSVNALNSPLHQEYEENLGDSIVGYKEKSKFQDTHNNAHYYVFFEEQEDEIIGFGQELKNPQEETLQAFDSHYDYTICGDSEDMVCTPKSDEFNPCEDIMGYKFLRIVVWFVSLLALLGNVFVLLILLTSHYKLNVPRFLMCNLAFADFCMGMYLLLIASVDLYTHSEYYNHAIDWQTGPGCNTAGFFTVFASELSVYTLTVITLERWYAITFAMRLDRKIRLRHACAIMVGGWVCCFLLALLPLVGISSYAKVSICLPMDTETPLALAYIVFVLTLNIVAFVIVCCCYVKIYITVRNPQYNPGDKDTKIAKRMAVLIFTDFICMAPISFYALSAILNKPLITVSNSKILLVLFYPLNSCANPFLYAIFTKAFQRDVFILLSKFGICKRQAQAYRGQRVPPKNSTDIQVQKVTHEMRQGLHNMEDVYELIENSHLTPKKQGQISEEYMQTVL
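Cell-based HTRF cAMP assay; TSHR cells + compound, TSH EC80 (4nM final), 2 h, 37 deg C. Lysis with anti-cAMP cryptate and cAMP-d2, 30 min RT, read 665/620 nm.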
VDR inh = vitamin D3 receptor (human) inhibition | P11473 | VDR-SRC2-3 peptide fluorescence polarization, 2 h | Potency, µM, for inactives: max response, negative = inhibition, most hits filed as inhibitors | 400,000 tested, 0.93% active; further: potency means the concentration at half of the fitted maximal effect; on the % scale 0 is the no-effect control and ±100 the full control effect
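Two reagent solutions held at 4 deg C in the dark were dispensed, compounds pinned at 23 nl, and the mixture incubated 2 h at room temperature. Read-out: fluorescence polarization of VDR–SRC2-3 peptide binding.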
Vif-APOBEC3F blk = blocks the Vif interaction with APOBEC3F; 390,000 tested, 0.2% active; Potency, µM (highest dose often 46.1 µM), without a hit: at the top dose activity, negative = active; AID 602313; HeLa A3F-eYFP + Vif (tagged APOBEC3F with the HIV-1 protein that degrades it), YFP fluorescence increase; further: potency means the concentration at half of the fitted maximal effect; % of control where 0% means no effect; nearly all actives have a fitted effect of over 65% in size
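Fluorescence increase (Ex 488/Em 500-530) after overnight compound treatment at 37 deg C flags inhibition of Vif-driven A3F-eYFP loss in stable HeLa A3F-eYFP/Vif cells seeded overnight beforehand.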
* hit, by the source's call; ? = inconclusive; / = no result given; ! = not confirmed by another sample. A selection: hits, their analogues and other compounds. The true share with any hit is near 3.1%. Unless noted, the call rests on the fitted dose curve; in most records, active means well fitted curve in the direction sought with a large enough effect; inconclusive means small, poorly fitted or top-dose-only effect, or another doubt; inactive means no such curve, though single readings can be large; an effect the other way counts as inactive or inconclusive.

SMILES	PLK1 PBD block	Vif-APOBEC3G blk	TSHR antagonist	VDR inh	Vif-APOBEC3F blk
CC(C)n1nnnc1SCC(=O)c1ccc2c(c1)OCCO2	30µM*	4%	1	4%	-3%
S=C(NCCCc1cnc[nH]1)NCCCN(CCc1ccc(Cl)cc1)c1ccc(Br)cn1	/	-4%	/	-8%	/
CCC(C)NC(=O)C1(NC(=O)Nc2ccccc2)CCCCC1 (stereo not drawn)	11µM*	1%	-9	?	5%
CO[C@H]1OC2O[C@@]3(C)CC[C@H]4[C@H](C)CC[C@@H]([C@H]1C)[C@@]24OO3 (stereo partly drawn)	/	/	/	5%	/
COc1ccc2ccc(O)c(CN(C)CC(=O)Nc3ccccc3C(F)(F)F)c2c1	11µM*	-9%	-1	?	-7%
CCCCC(=O)Nc1sc(C(=O)N(CC)CC)c(C)c1C(=O)OC	4.7µM*	0%	-20	22µM*	1%
Oc1cccc(C(=S)N2CCN(Cc3ccccc3)CC2)c1	15µM*	-6%	2	-27%	-10%
c1ccc(OCc2nnc3sc(-c4cccs4)nn23)cc1	5.3µM*	-3%	-4	?	-17%
N[C@H](Cn1ccc(=O)n(Cc2ccccc2C(=O)O)c1=O)C(=O)O	/	/	/	1%	/
COc1ccc(CCNc2ncnc3c2c(C)c(C)n3CCCN(C)C)cc1OC	-5%	6%	-9	6%	3%
CCS(=O)(=O)N1CCc2cc(C(=O)N3CCN(c4cccc(C(F)(F)F)c4)CC3)ccc21	/	13µM*	/	10%	-6%
O=C(Cc1ccc(-c2ccccc2)cc1)NO	/	-1%	/	/	/
COc1ccc(C(=O)Nc2ncnc3nc[nH]c23)cc1	/	0%	/	/	/
CNC(=O)COc1ccccc1C(=O)Nc1ccccc1	/	1%	/	/	/
COc1ccccc1-c1cc(C(=O)Nc2sc3c(c2C#N)CCC(C)C3)c2ccccc2n1 (stereo not drawn)	27µM*	5%	2	-7%	-5%
CCCOCC1CC2(SC(=Nc3ccc(C)cc3)NC2=O)C(=O)O1 (stereo not drawn)	27µM*	-7%	11	5%	-7%
[O-][N+]12CCCc3cccc(c31)CCC2	/	-4%	/	/	/
CC1CC(O)CC(C)(C)C1 (stereo not drawn)	/	/	/	-5%	/
CN(C)c1ccc(/C=C2\C=Cc3cc([N+](=O)[O-])ccc32)cc1	/	-3%	/	/	/
COc1cccc(NC(=O)CSc2nc3ccccc3n2C)c1	17µM*	4%	10	-28%	-2%
CCc1c(C)sc(NC(=O)c2cc(-c3cccc(Cl)c3)on2)c1C#N	/	0%	/	?	5%
O=C(c1ccc(-c2ccccc2)cc1)c1ccc([N+](=O)[O-])cc1	/	/	-2	/	/
CC(C)C(=O)SCCCCCCC(=O)Nc1nc(-c2ccccc2)cs1	/	/	/	2%	/
N=C(N)SCc1nc2ccccc2c(=O)n1-c1ccccc1	8.4µM*!	1%	-4	?	-10%
O=S(=O)(Cc1ccccc1)N1CCN(c2nc(-c3cccs3)nc3ccccc23)CC1	/	/	/	2%	/
SMILES	PLK1 PBD block	Vif-APOBEC3G blk	TSHR antagonist	VDR inh	Vif-APOBEC3F blk
COc1ccc(C2NC(=O)C(C#N)=C(S)N2c2ccccc2)cc1OC (stereo not drawn)	-18%	0%	-9	45µM*	-31%
COc1ccc(OC)c(-n2nnnc2SCC(=O)N2CCN(C(=O)c3ccco3)CC2)c1	17µM*	0%	8	71µM*	7%
O=C(c1cccc([N+](=O)[O-])c1)N1CCN(c2ccc(Nc3ccccc3)nn2)CC1	/	-4%	/	5%	-1%
O=C1Oc2ccccc2C(=O)C1C(CC(O)c1ccc(-c2ccc(Br)cc2)cc1)c1ccccc1 (stereo not drawn)	/	/	/	32µM*	/
NC(C(=O)O)c1cccc(O)c1 (stereo not drawn)	/	/	/	13%	/
CC1(OC(=O)c2cnc3ccccc3n2)C(=O)C=C2C=C(c3ccsc3)OC=C2C1=O (stereo not drawn)	/	/	/	0%	/
CC1CCN(S(=O)(=O)c2cccc(S(=O)(=O)N3CCOCC3)c2)CC1	-2%	-2%	16	2%	-1%
CCCCOc1ccc(Nc2cc(Cl)ccc2C(=O)O)cn1	24µM*	2%	-27	-15%	10%
COc1ccc(Cl)cc1Nc1nc(Cl)nc(NCCO)n1	2%	-1%	/	/	1%
Cc1noc(C)c1-c1nccc(N2CCN(C)CC2)n1	/	/	/	-13%	/
CCn1c(N)c(C(=O)N2CCOCC2)sc1=S	15µM*	-3%	-6	-12%	4%
CCc1cc(N2CCOCC2)cc2c1[nH]c1ccccc12	24µM*	4%	5	-13%	-2%
Nc1c(Br)cc(/C=C/c2ccnc3ccccc23)cc1Br	/	-4%	/	/	/
O=C1OC(c2cccs2)=N/C1=C/c1ccc(-c2cccc(C(=O)O)c2)o1	19%	-1%	4	79µM*	-8%
COc1ccc(OCC(=O)O/N=C(\N)Cc2ccc(Cl)cc2)cc1	-15%	-4%	-11	-4%	/
COc1ccc(/C=N/NC(=O)COc2ccc3ccccc3c2)c(C(=O)O)c1OC	27µM*	-2%	12	79µM*	1%
O=C1C=CC2(C=C1)O[C@H](Cc1ccccc1)[C@@H](Cc1ccccc1)O2	9.5µM*	?	/	14µM*	13%
CCc1c(C)sc(NC(=O)c2cc(CC(C)C)on2)c1C#N	15µM*	1%	-24	-23%	6%
CN(C)c1ccc(/C=C/c2ccnc3c(Cl)ccc(Cl)c23)cc1	/	3.5µM*	/	/	/
COc1ccc(C(=O)NCCn2cc(SCC(=O)NCc3ccco3)c3ccccc32)cc1	3µM*	2%	-8	-25%	0%
CCC(C)N(C(=O)CSc1ccc(NC(C)=O)cc1)C1CCS(=O)(=O)C1 (stereo not drawn)	30µM*	4%	-4	3%	0%
S=C(NNc1ccnc2cc(Cl)ccc12)Nc1ccc(Cl)cc1Cl	?	-6%	-11	79µM*	?
COc1cc(/C=C2\SC(=S)N(Nc3ncc(C(F)(F)F)cc3Cl)C2=O)ccc1O	6%	?	-18	?	22µM*
COc1cccc(N2C(=O)c3ccncc3C2=O)c1	4%	-4%	6	2%	-1%
O=C(c1ccc(Br)cc1)c1cc2ccc(O)cc2oc1=O	11µM*	-11%	2	?	-5%
CCCN1CNc2c(c(=O)[nH]c(=S)n2CCC)C1	/	/	/	-6%	/
